Measured values as given in ChEMBL document CHEMBL1961873, “Compounds: GSK PKIS; Assays: Nanosyn kinase panel” (2012).

Tests used:
[1] = target: Serine/threonine-protein kinase MARK2 (Homo sapiens) (UniProt Q7KZI7); conditions: at 1 µM
[2] = target: PAS domain-containing serine/threonine-protein kinase (Homo sapiens) (UniProt Q96RG2); conditions: at 0.1 µM
[3] = target: PAS domain-containing serine/threonine-protein kinase (Homo sapiens) (UniProt Q96RG2); conditions: at 1 µM
[4] = target: Phosphorylase b kinase gamma catalytic chain, skeletal muscle/heart isoform (Homo sapiens) (UniProt Q16816); conditions: at 0.1 µM
[5] = target: Phosphorylase b kinase gamma catalytic chain, skeletal muscle/heart isoform (Homo sapiens) (UniProt Q16816); conditions: at 1 µM
[6] = target: T1, Phosphorylase b kinase gamma catalytic chain, liver/testis isoform (Homo sapiens) (UniProt P15735); conditions: at 0.1 µM
T1 sequence (whole entry): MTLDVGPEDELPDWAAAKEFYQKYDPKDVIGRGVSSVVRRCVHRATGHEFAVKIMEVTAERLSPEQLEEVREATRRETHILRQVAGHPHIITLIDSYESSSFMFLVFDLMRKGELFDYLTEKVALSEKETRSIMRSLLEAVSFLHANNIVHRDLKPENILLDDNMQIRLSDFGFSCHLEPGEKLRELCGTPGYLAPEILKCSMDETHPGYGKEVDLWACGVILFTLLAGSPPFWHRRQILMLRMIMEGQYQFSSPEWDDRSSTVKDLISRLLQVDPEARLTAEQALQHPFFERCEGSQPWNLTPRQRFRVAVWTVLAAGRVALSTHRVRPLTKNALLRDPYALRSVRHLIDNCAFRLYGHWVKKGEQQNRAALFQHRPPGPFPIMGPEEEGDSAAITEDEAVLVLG

[7] = target: T1, Phosphorylase b kinase gamma catalytic chain, liver/testis isoform (Homo sapiens); conditions: at 1 µM
[8] = target: Serine/threonine-protein kinase pim-1 (Homo sapiens) (UniProt P11309); conditions: at 0.1 µM
[9] = target: Serine/threonine-protein kinase pim-1 (Homo sapiens) (UniProt P11309); conditions: at 1 µM
[10] = target: Serine/threonine-protein kinase pim-2 (Homo sapiens) (UniProt Q9P1W9); conditions: at 0.1 µM
[11] = target: Serine/threonine-protein kinase pim-2 (Homo sapiens) (UniProt Q9P1W9); conditions: at 1 µM
[12] = target: Serine/threonine-protein kinase pim-3 (Homo sapiens) (UniProt Q86V86); conditions: at 0.1 µM
[13] = target: Serine/threonine-protein kinase pim-3 (Homo sapiens) (UniProt Q86V86); conditions: at 1 µM
[14] = target: T2, MAP kinase-activated protein kinase 5 (Homo sapiens) (UniProt Q8IW41); conditions: at 0.1 µM
T2 sequence (whole entry): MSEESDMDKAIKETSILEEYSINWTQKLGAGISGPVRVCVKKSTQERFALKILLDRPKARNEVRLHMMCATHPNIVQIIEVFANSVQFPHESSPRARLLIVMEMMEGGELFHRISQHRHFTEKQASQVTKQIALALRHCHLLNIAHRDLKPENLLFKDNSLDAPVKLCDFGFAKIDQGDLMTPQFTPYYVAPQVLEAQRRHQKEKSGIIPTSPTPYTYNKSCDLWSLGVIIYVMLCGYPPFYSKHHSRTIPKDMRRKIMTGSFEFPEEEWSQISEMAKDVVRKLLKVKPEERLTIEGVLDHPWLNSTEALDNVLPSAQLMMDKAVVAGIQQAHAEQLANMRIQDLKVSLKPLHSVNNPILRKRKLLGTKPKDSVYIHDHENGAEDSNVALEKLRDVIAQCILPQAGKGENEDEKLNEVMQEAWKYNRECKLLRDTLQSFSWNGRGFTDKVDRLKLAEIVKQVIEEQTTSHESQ

[15] = target: T2, MAP kinase-activated protein kinase 5 (Homo sapiens); conditions: at 1 µM
[16] = target: Serine/threonine-protein kinase SIK1 (Homo sapiens) (UniProt P57059); conditions: at 0.1 µM
[17] = target: Serine/threonine-protein kinase SIK1 (Homo sapiens) (UniProt P57059); conditions: at 1 µM
[18] = target: Serine/threonine-protein kinase SIK2 (Homo sapiens) (UniProt Q9H0K1); conditions: at 0.1 µM
[19] = target: Serine/threonine-protein kinase SIK2 (Homo sapiens) (UniProt Q9H0K1); conditions: at 1 µM
[20] = target: T3, Serine/threonine-protein kinase TBK1 (Homo sapiens) (UniProt Q9UHD2); conditions: at 0.1 µM;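 also: values are the mean TBK1 inhibition, taken from the GSK PKIS screening data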
T3 sequence (whole entry): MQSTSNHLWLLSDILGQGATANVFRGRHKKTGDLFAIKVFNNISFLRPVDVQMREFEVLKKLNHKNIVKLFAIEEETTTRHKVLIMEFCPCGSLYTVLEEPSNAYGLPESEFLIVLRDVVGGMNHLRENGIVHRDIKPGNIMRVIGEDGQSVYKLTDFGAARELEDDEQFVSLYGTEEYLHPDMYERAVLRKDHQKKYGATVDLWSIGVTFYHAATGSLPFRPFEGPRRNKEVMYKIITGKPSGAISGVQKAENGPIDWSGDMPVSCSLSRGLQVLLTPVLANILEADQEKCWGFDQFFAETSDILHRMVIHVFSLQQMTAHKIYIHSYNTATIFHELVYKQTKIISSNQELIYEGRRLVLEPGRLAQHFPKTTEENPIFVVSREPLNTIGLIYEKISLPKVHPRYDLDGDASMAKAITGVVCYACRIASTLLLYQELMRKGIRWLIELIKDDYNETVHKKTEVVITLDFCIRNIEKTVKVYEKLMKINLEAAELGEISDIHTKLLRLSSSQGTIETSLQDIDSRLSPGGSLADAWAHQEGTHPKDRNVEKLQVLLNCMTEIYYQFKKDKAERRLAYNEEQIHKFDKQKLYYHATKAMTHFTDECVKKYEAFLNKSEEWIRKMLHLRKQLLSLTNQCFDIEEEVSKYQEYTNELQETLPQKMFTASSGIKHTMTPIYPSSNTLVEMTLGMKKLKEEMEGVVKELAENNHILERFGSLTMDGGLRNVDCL

Chain of Phosphorylase b kinase gamma catalytic chain, skeletal muscle/heart isoform (Homo sapiens) (Q16816 whole entry, looked up, canonical isoform): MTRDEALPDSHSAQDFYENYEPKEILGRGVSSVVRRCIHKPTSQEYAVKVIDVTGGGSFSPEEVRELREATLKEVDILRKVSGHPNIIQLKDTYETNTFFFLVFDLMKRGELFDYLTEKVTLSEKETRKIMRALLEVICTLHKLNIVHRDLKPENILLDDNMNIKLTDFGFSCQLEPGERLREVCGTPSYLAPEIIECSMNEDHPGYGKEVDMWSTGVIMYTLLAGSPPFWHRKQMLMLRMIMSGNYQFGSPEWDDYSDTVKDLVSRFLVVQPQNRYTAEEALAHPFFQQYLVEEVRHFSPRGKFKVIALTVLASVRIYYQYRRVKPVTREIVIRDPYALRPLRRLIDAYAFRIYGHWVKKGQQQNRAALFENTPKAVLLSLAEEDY
Chain of Serine/threonine-protein kinase SIK1 (Homo sapiens) (P57059 whole entry): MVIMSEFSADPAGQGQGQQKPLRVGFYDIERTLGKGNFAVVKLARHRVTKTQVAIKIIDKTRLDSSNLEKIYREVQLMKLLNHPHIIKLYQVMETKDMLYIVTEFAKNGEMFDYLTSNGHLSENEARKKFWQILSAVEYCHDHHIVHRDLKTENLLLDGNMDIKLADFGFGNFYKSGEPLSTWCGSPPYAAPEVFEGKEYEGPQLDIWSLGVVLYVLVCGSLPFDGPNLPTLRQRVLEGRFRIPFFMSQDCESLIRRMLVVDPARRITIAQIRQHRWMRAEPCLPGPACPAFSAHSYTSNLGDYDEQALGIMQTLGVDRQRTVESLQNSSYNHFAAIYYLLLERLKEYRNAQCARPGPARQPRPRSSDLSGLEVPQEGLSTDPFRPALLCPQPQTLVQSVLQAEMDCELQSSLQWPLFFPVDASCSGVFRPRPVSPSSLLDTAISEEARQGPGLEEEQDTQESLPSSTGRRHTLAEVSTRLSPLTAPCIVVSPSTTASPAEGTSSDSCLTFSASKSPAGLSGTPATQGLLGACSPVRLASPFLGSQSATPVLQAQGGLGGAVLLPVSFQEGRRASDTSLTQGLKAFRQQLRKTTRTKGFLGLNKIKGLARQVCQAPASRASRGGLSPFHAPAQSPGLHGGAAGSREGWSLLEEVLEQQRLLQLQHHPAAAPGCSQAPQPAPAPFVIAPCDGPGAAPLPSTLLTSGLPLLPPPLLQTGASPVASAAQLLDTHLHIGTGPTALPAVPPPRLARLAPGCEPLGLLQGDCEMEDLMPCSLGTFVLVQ
Chain of PAS domain-containing serine/threonine-protein kinase (Homo sapiens) (Q96RG2 whole entry, the tested form may be a part, canonical isoform): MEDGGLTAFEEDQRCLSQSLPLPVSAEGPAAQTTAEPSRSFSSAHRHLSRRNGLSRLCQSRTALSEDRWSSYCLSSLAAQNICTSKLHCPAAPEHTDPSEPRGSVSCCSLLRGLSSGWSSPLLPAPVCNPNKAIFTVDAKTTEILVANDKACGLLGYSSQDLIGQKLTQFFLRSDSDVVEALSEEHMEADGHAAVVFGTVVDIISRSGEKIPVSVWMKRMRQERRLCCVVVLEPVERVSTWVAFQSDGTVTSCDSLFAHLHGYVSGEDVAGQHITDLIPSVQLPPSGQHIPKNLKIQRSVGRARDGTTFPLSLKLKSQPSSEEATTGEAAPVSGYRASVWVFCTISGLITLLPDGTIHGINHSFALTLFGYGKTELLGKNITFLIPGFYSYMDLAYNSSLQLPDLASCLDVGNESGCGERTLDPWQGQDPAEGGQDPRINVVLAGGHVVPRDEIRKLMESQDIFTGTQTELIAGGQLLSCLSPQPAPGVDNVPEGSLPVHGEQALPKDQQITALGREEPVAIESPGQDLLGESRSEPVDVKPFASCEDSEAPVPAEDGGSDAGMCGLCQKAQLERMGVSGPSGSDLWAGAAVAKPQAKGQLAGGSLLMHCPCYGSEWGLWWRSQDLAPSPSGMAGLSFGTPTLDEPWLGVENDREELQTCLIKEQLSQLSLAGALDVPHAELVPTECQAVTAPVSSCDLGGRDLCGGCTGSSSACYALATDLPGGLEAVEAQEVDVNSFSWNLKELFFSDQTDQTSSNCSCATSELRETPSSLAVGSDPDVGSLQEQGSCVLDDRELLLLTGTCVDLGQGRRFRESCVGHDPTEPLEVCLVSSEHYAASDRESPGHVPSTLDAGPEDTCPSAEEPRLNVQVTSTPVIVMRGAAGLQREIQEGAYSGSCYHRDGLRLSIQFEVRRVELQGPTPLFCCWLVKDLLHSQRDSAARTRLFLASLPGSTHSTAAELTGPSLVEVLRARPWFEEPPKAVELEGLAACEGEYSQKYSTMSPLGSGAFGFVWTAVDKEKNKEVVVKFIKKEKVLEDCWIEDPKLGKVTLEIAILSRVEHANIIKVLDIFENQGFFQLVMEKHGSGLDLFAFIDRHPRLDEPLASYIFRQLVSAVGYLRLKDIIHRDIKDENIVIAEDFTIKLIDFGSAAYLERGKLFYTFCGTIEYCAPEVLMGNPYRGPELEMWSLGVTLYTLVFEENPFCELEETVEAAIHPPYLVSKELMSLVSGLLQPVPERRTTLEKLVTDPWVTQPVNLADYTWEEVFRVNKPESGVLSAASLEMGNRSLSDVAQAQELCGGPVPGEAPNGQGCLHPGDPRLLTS
Chain of Serine/threonine-protein kinase pim-2 (Homo sapiens) (Q9P1W9 whole entry, looked up): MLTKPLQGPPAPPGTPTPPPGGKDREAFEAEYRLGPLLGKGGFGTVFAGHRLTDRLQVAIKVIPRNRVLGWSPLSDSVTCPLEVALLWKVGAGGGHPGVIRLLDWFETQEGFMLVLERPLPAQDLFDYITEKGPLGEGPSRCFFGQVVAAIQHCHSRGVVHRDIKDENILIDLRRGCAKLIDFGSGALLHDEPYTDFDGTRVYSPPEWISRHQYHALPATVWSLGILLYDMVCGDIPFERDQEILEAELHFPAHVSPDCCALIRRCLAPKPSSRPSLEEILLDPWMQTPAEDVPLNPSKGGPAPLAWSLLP
Chain of Serine/threonine-protein kinase pim-1 (Homo sapiens) (P11309 whole entry, looked up): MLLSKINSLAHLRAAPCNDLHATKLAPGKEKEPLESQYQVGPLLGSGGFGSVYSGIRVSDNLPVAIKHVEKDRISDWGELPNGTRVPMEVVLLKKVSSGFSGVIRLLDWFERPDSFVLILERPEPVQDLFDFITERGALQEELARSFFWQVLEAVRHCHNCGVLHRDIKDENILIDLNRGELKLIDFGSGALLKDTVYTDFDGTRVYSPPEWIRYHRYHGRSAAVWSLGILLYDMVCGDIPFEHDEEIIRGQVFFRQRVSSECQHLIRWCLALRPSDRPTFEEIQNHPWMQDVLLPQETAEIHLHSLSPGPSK
Chain of Serine/threonine-protein kinase MARK2 (Homo sapiens) (Q7KZI7 whole entry, the tested form may be a part): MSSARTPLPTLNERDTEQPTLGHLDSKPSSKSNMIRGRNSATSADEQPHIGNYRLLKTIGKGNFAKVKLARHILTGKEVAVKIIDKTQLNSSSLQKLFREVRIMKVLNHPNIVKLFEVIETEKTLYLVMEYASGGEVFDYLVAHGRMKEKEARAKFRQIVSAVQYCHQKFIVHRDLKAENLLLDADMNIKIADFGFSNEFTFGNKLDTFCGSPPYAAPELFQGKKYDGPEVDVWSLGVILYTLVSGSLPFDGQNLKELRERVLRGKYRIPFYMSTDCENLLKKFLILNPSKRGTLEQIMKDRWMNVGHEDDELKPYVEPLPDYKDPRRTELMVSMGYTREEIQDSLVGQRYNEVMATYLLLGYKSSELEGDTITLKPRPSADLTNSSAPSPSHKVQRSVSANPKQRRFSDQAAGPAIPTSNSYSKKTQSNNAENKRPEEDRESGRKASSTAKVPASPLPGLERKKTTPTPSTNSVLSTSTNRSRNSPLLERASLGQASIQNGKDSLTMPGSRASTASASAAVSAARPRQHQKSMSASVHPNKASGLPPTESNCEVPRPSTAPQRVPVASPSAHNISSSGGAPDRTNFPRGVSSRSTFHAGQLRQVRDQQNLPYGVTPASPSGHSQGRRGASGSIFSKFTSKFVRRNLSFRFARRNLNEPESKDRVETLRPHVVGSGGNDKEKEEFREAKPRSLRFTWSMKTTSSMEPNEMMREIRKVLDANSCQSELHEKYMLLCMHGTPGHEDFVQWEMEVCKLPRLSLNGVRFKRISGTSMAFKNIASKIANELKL

SMILES	inhibition [1] [%]	inhibition [2] [%]	inhibition [3] [%]	inhibition [4] [%]	inhibition [5] [%]	inhibition [6] [%]	inhibition [7] [%]	inhibition [8] [%]	inhibition [9] [%]	inhibition [10] [%]	inhibition [11] [%]	inhibition [12] [%]	inhibition [13] [%]	inhibition [14] [%]	inhibition [15] [%]	inhibition [16] [%]	inhibition [17] [%]	inhibition [18] [%]	inhibition [19] [%]	inhibition [20] [%]
OCc1ccc(-c2nc(-c3ccccn3)c(-c3ccc4c(c3)OCO4)[nH]2)cc1	2.05	0.83	-1.14	2.77	-6	5.91	2.21	0.78	0.98	0.72	1.41	-1.14	-3.44	1.17	-0.12	9	5.84	8.76	7.48	2.36
CC(C)c1ccc(Nc2nccc(-c3cnn4ncccc34)n2)cc1	1.01	-0.78	-0.93	2.33	7.97	4.16	3.83	-0.71	2.45	-0.13	1.73	0.51	6.16	0.53	1.09	4.79	8.55	2.73	11.3	1.14
O=C1Nc2ccccc2/C1=C/Nc1ccc2[nH]c(=O)[nH]c2c1	13.4	12.4	64.1	10.5	42.6	7.44	21.4	-0.21	2.44	0.27	-0.46	-0.36	5.21	1.86	5	3.92	14.9	9.13	17.6	8.2
Cc1ccc2c(-c3ccnc(Nc4ccc5c(c4)OCCO5)n3)c(-c3ccc(C(F)(F)F)cc3)nn2n1	2.02	1.16	1.48	3.21	1.99	1.58	1.14	-0.32	0.3	0.44	1.63	0.32	0.77	0.37	0.83	0.02	-0.13	10.8	0.48	0.84
Nc1nccc(C#Cc2cncnc2Nc2ccc(OCc3cccc(F)c3)c(Cl)c2)n1	8.86	-0.05	-3.04	6.86	27.5	4.05	2.05	1.29	1.16	0.62	1.29	-0.87	-1.09	0.74	-0.01	5.03	6.42	5.11	8.28	4.36
COc1ccc(-c2nn3ncccc3c2-c2ccnc(Nc3cccc(C(F)(F)F)c3)n2)cc1	1.37	0.84	0.1	3.78	4.58	4.42	4.66	0.05	0.66	0.02	0.24	-0.01	0.75	1.02	1.07	7.99	2.26	4.76	8.4	0.76
O=C(Nc1ccc(Oc2ccc3[nH]c(NC(=O)c4ccco4)nc3c2)cc1)Nc1cc(C(F)(F)F)ccc1F	0.83	0.28	0.06	0.41	8.29	0.46	-0.56	0.14	1.19	-3.36	-3.75	0.09	0.78	-0.29	-0.75	4.18	4.41	-4.88	0.5	0.65
NC(=O)c1sc(-n2cnc3ccccc32)cc1OCc1ccccc1Br	6.32	-0.54	-0.07	2.76	6.49	4.32	5.93	0.2	3.08	-0.36	0.78	-1.03	3.81	1.15	0.91	4.47	13.6	3.55	9.83	0.38
C[C@@H](Oc1cc(-n2cnc3ccc(OCC4CCN(C)CC4)cc32)sc1C(N)=O)c1ccccc1C(F)(F)F	43.4	1.41	2.84	1.57	7.24	-1.2	10.8	18.7	68.4	0.26	1.56	8.51	47.6	-0.8	-1.08	13.5	65.6	6.88	30.3	-2.73
NC(=O)c1cccc(Nc2nccc(Nc3cccc(F)c3)n2)c1	3.47	1.27	0.17	-0.51	3.35	1.29	0.54	-0.04	-0.4	-0.05	0.31	0.13	2	0.33	-0.56	9.14	37	7.47	25.1	1.55
N#Cc1c(NC(=O)c2ccccc2F)sc2c1CCCC2	3.45	1.88	1.22	1.23	2.36	-2.2	-2.57	0.9	2.11	0.14	0.56	0.44	2.71	-0.42	-0.7	0.64	2.74	-2.07	-0.94	-1.61
CN(C)C(=O)O[C@@H]1CN[C@@H](C#Cc2cc3ncnc(Nc4ccc(OCc5cccc(F)c5)c(Cl)c4)c3s2)C1	1.06	-0.1	-0.12	0.51	-3.21	1.07	-1.09	1.41	0.48	0.15	0.58	-0.21	-1.29	-0.43	-2.16	0.03	3.96	-0.41	10.1	4.03
FC(F)(F)c1ccc(-c2nn3ncccc3c2-c2ccnc(Nc3ccc4c(c3)OCCO4)n2)cc1	4.45	6.37	10.9	7.07	8.64	0.59	6.97	0.47	1.86	6.45	5.12	6.66	10.2	2.37	5.39	-4.38	0.84	-0.15	0.08	5.62
